Assay [1] has as its target T1, Aspartate--tRNA(Asp/Asn) ligase (Mycobacterium tuberculosis (strain ATCC 25618 / H37Rv)) (UniProt P9WFW3). Further: in the data most compounds retested in dose-response had high values.
T1 sequence (whole entry): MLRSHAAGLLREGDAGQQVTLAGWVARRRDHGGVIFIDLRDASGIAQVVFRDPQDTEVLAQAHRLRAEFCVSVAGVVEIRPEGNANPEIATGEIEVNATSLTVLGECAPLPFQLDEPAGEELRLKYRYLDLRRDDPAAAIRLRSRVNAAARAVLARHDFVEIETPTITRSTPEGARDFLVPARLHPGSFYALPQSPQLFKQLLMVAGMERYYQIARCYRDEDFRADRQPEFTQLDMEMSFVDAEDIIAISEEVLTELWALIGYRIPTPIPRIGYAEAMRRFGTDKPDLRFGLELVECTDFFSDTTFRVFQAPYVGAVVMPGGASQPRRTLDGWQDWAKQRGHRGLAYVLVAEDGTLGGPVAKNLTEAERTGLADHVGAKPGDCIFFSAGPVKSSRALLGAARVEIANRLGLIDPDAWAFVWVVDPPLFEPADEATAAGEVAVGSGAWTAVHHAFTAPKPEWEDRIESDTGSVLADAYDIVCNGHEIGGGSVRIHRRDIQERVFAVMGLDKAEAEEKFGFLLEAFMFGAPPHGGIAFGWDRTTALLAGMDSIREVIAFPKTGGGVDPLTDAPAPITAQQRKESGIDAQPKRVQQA
The assay can be described thus: Assay for Asp RNA synthetase-1 from Mycobacterium tuberculosis. It counts as functional. On the set-up: scale not given: direction of the effect not stated beside the values. The conditions noted are these: 30 µM.

Assay [2] deals with Shiga toxin 2 (Escherichia coli O157:H7) (UniProt P09385+P09386). The assay can be described thus: E. coli 0.157:H7 Shiga Toxin SOP - stx2 screening assay. It counts as functional. On the set-up: scale not given: direction of the effect not stated beside the values. The note with it: 30 µM.

Regarding `COc1cc(C)nc(N2CCN(C(=O)c3ccc[nH]3)CC2)n1`, the results for the Percent Effect in assay [1] and in assay [2] were 1.55% and 11.2%, respectively.
For `COc1cccc2c1ccn2CC(=O)N[C@@H](CCSC)C(=O)O`, in that order: 6.16% and -11.2%.
Consider `CC(C)c1nnc(NC(=O)NCc2ccc(CO)c(F)c2)s1`, for which the Percent Effect was 1.21% in assay [1] and 0.535% in assay [2].
On the same counts, the results for `C=Cc1ccc(C(=O)N2CCCC(Nc3ccc(OC)cc3)C2)cc1` (centres undefined) are 1.04% and -6.01%.
For `CCN(CC)C(=O)c1cc(C2CCCN2C)ccn1` (centres undefined), the Percent Effect worked out at 4.39% in assay [1] and 1.51% in assay [2].
On the same counts, the results for `CNC(=O)C1(c2cnccn2)CCCN1C(=O)c1ccn(C)n1` (centres undefined) are -7.79% and -1.47%.
For `Cc1ccc(C(=O)N2CCC3(CC2)CC(N2CCOCC2)C3)cc1`, in that order: -1.52% and 3.95%.
On the same counts, the results for `Cn1cc(S(=O)(=O)N2CCCC2CC(=O)c2cccs2)cn1` (centres undefined) are 1.01% and -9.63%.
`COc1ccccc1Oc1ncccc1CNC(=O)C(C)N1CCCC1` (centres undefined): the Percent Effect in assay [1] was -0.0279%; in assay [2], 6.37%.
On the same counts, the results for `C[C@H](O)CNC(=O)c1cnc(-c2ccccc2)nc1O` are 2.44% and -10.8%.
Regarding `O=C(COCC1CC1)N1CCCC(n2cncn2)C1` (centres undefined), the values for the Percent Effect in assay [1] and in assay [2] were -4.03% and 18.2%, respectively.
On the same counts, the results for `CCCn1[nH]cc/c1=N\C(=O)CN1CCc2cnc(CC)nc2C1` are 5.8% and -6.51%.
For `CC(Cn1cccn1)NC(=O)N1CCN(Cc2cccnc2)CC1` (centres undefined), the Percent Effect is 0.625% in assay [1] and -18.1% in assay [2].
On the same counts, the results for `Cc1ccc(-c2nnc(CNCCn3cc(C)cn3)o2)cc1` are 2.15% and -42%.
In the case of `Cc1nc(COC[C@]23COC[C@H]2CN(Cc2ccoc2)C3)cs1`, the Percent Effect in assay [1] is -0.55%; in assay [2], 4.86%.
For `CCOc1ccc(Cl)cc1CNCCCn1ccnc1`, in that order: 0.842% and -32.5%.
On the same counts, the results for `Cc1cccnc1NC(=O)NCc1ccc(N2CCNC(=O)C2)cc1` are 5.31% and -63.3%.

(Values after ChEMBL document CHEMBL3988442, “University of Dundee, Small-Polar-MMV Screening Library” (2021).)
